Test results as given in PubChem BioAssay (NCATS).
Where “and” joins values, the source holds several entries; their conditions need not be identical. Identical values can stand only once. Results filed as inconclusive are left out. A number with no mark means an inactive call. Calls of active or inactive are those of the source. Calls come from the whole dose curve.

What was measured:
[1] = biological target: Bile acid receptor (Homo sapiens) (UniProt Q96RI1); assay: qHTS assay for small molecule agonists of farnesoid X receptor signaling (AID 588527); conditions: HEK293T FXR-UAS-bla, beta-lactamase ratio, 16 h; activation: hits give high values;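 note: 0% = vehicle basal and 100% = reference agonist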
Procedure, shortened: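 Agonist-mode beta-lactamase reporter in GeneBLAzer FXR-UAS-bla HEK293T cells, titration up to 92 uM, 16 h exposure at 37 C, CCF4 fluorescence. Response scaled to DMSO (0%) and 100 uM chenodeoxycholic acid (100%), then Hill-fitted for EC50 and efficacy.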

[2] = biological target: Peroxisome proliferator-activated receptor delta (Homo sapiens) (UniProt Q03181); assay: qHTS assay for small molecule agonists of peroxisome proliferator-activated receptor delta signaling (AID 588534); conditions: HEK293T PPARdelta-UAS-bla, beta-lactamase ratio, 18 h; series mostly up to 76.7 µM;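 note: 0% = DMSO basal wells and 100% = positive control agonist at 10 µM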
Procedure, shortened: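 Agonist-mode qHTS; reporter cells, 5 hrs 37 C pre-incubation; compound titration, 18 hrs 37 C; CCF4 dye, 2 hrs RT; fluorescence read. EC50/efficacy via Hill fit.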

Sequence of Peroxisome proliferator-activated receptor delta (Homo sapiens) (Q03181 whole entry, looked up): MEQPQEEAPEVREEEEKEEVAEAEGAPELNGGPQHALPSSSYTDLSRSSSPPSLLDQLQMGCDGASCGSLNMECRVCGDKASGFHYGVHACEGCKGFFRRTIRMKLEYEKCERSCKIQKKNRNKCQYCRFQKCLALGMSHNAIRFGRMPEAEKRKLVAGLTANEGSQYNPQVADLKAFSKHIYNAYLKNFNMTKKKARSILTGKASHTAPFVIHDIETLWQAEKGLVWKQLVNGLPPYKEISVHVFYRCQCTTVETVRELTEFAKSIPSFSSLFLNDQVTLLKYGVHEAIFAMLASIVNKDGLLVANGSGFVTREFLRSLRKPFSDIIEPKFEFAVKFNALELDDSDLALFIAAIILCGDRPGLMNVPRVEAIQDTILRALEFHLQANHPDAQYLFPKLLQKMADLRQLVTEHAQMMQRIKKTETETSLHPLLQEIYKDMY
Sequence of Bile acid receptor (Homo sapiens) (Q96RI1 whole entry, looked up): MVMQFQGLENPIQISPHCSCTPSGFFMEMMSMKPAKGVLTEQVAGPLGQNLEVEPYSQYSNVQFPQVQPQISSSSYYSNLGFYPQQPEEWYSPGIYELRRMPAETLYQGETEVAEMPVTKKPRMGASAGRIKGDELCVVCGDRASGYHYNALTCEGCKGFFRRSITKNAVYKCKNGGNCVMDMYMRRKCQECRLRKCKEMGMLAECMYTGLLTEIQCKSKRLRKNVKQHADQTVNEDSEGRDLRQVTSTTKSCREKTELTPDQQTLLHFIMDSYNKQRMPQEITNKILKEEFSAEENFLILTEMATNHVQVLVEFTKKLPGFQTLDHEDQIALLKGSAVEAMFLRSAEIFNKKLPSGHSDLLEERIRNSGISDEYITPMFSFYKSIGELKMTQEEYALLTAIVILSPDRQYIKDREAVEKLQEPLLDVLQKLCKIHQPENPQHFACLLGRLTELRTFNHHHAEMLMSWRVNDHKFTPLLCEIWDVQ

SMILES | activation [1] | outcome [2]
CC(=O)CC(=O)Nc1ccc(C)cc1C | 0.192% | inactive
CC(C)(c1cc(Br)c(O)c(Br)c1)c1cc(Br)c(O)c(Br)c1 | 3.15% and 6.79% and 4.84% | inactive
O=C(O)CC(C(=O)O)C(CC(=O)O)C(=O)O (configuration not stated) | -1.38% and -0.082% | inactive
O=C(O)c1cccc(C(=O)O)c1 | -0.333% | inactive
O=C(O)C(Oc1ccc(Cl)cc1)Oc1ccc(Cl)cc1 | -1.96% | inactive
c1ccc(B(c2ccccc2)c2ccccc2)cc1 | 2.92% | inactive
NC(=O)Cc1cccc2ccccc12 | 0.544% | inactive
Cc1ccc([N+](=O)[O-])c(C)c1 | 0.441% and 0.298% | inactive
C1COC1 | -2.57% | inactive
O=C(O)c1ccc(Cl)c(Cl)c1 | -2.87% | inactive
Cc1ccc(N=Nc2c(O)ccc3ccccc23)c(C)c1 | -0.864% | inactive
CCCCCCC(O)CCCCCCCCCCC(=O)O (configuration not stated) | 3.12% | inactive
CCCCCCCCOC(=O)c1cc(O)c(O)c(O)c1 | 5.29% | inactive
CSCCC=O | -2.56% | inactive
CCC(C)=O | -0.657% | inactive
CC(C=O)Cc1ccc(C(C)(C)C)cc1 (configuration not stated) | 0.434% and 1.86% | inactive
CCNc1nc(NC(C)CC)nc(OC)n1 (configuration not stated) | -1.27% | inactive
CCCCN(CCO)CCCC | -4.1% | inactive
C[Si](C)(Cl)[Si](C)(C)Cl | 0.0904% | inactive
COc1cccc2sc(N)nc12 | -1.11% | inactive
CNc1nc(=O)n(C2CCCCC2)c(=O)n1C | -6.04% | inactive
CC(=O)Nc1cccc(N)c1 | -3.44% | inactive
CCCCCCCOC(=O)c1ccccc1C(=O)OCCCCCCC | -0.976% | inactive
O=C=Nc1ccc(Cc2ccc(N=C=O)cc2)cc1 | 3.57% and 0.965% | inactive

SMILES | activation [1] | outcome [2]
CCCCCCCCCCCCC1CO1 (configuration not stated) | -2.55% | inactive
C[Si](C)(C)Cl | 1.08% | inactive
BrC1CCC(Br)C(Br)CCC(Br)C(Br)CCC1Br (configuration not stated) | 3.55% | inactive
CCOc1ccc(NC(=O)OC(C)C)cc1OCC | -1.45% | inactive
CCCCCCCCCCCCCCCCCCN | 1.62% | inactive
CC(C)(C)c1cccc(C(C)(C)C)c1O | -3.57% | inactive
Cc1ccc(N=Nc2c(O)ccc3ccccc23)c([N+](=O)[O-])c1 | -0.458% | inactive
CC(O)CC(C)O (configuration not stated) | -1.48% | inactive
Cn1c(=O)[nH]c(=O)n(C2CCC(O)CC2)c1=O (configuration not stated) | -4.56% | inactive
O=C(OCCOCCOC(=O)c1ccccc1)c1ccccc1 | -0.568% | inactive
Cc1ccc(Cl)cc1 | -1.75% | inactive
CCCCO | 0.769% and 0.512% | inactive
CC(C)OC(=O)c1ccccc1C(=O)OC(C)C | 0.429% | inactive
CC(=O)OC(C(=O)c1ccccc1)c1ccccc1 (configuration not stated) | -3.38% | inactive
CC(C)c1cccc(C(C)C)c1 | -1.96% | inactive
CCCCCCCCCCCCOCC1CO1 (configuration not stated) | -0.164% | inactive
CC(C)O | -0.657% | inactive
OCc1cccc(Oc2ccccc2)c1 | -0.998% | inactive
CC(N)CN (configuration not stated) | -2.35% | inactive
Nc1cccc(O)c1 | -1.81% | inactive
CCCCC(CC)COCCCN (configuration not stated) | -0.0297% | inactive
O=[N+]([O-])c1ccc(NCCO)c(OCCO)c1 | -1.27% | inactive
CC1=CC(=O)CC(C)(C)C1(O)/C=C/C(C)=C\C(=O)O (configuration not stated) | -3.19% | inactive
NNS(=O)(=O)c1ccc(Oc2ccc(S(=O)(=O)NN)cc2)cc1 | -0.0085% | inactive

SMILES | activation [1] | outcome [2]
CCC/C(=N\OCC)C1=C(O)CC(O)(CC(C)S(=O)(=O)CC)CC1=O (configuration not stated) | 0.69% | inactive
CC1=C(/C=C/C(C)=C/C=C/C(C)=C/C=O)C(C)(C)CCC1 | 23.6% | inactive
CCCCCCCCCC(=O)OC | -0.517% | inactive
CCCCC/C=C/C=C/C=O | 3.19% and -0.429% | inactive
CCCCOCCOCCOCCCC | -0.244% | inactive
C=C(C)C1CC=C(C)C(OC(C)=O)C1 (configuration not stated) | -0.422% | inactive
C=CC(C)(O)CC/C=C(\C)CCC=C(C)C (configuration not stated) | 0.971% | inactive
COC(=O)c1c(Cl)nn(C)c1S(=O)(=O)NC(=O)Nc1nc(OC)cc(OC)n1 | 3.79% | inactive
CC(O)CO (configuration not stated) | 1.32% and -0.791% | inactive
C=Cc1ccccc1Cl | 0.519% | inactive
COC(=O)c1ccc(C=O)cc1 | 0.0505% and 0.394% | inactive
O=C=NCCCCCCN=C=O | 0.566% | inactive
CC(CCC(=O)O)(c1ccc(O)cc1)c1ccc(O)cc1 | -2.09% and 0.383% | inactive
CCCOCC(C)OCC(C)O (configuration not stated) | 1.34% | inactive
O=C(O)c1ccccc1[N+](=O)[O-] | -1.37% | inactive
CCc1ccc(C(c2ccc(CC)cc2)C(Cl)Cl)cc1 | 3.04% | inactive
COC(C)=O | -0.0908% | inactive
O=Cc1cccc(Br)c1 | -4.69% | inactive
CCCCCCCCCCCCCCCCN(C)C | 3.83% | inactive
COC(=O)CCSCCC(=O)OC | -4.49% | inactive
C[Si]1(C)O[Si](C)(C)O[Si](C)(C)O[Si](C)(C)O1 | -3.3% | inactive
CCCCCCCCCCCCc1ccccc1 | 3.31% | inactive
Cc1ccccc1C(N)=O | 2.86% | inactive
CCCCC(CC)COS(=O)(=O)O (configuration not stated) | 1.45% | inactive

SMILES | activation [1] | outcome [2]
CCNc1ccccc1 | -3.11% | inactive
O=C1CCC(=O)O1 | -2.49% | inactive
CCCC(Cl)CCCC(Cl)CCC(Cl)CCC(Cl)CCC(Cl)CCCC(Cl)CCC (configuration not stated) | 1.98% | inactive
CN(C)c1nc(=O)n(C2CCC(O)CC2)c(=O)n1C (configuration not stated) | 2.83% | inactive
CC(C)(C)c1cc(C(C)(C)C)c(O)c(C(C)(C)C)c1 | 8.66% | inactive
CC(C)CCC[C@@H](C)[C@H]1CC[C@H]2[C@@H]3CC=C4C[C@@H](O)CC[C@]4(C)[C@H]3CC[C@]12C | 0.612% | inactive
Clc1ccccn1 | -2.48% | inactive
CCCC[O][Al]([O]CCCC)[O]CCCC | 1.48% | inactive
C/C=C/C/C=C\CCCCCCCCOC(C)=O | -4.9% | inactive
C=C(C)C(=O)OCCCCCCCCCC | -1.22% | inactive
Cc1ccc(N)c(S(=O)(=O)O)c1 | 4.47% | inactive
O=C(/C=C/c1ccc(O)c(O)c1)O[C@@H](C(=O)O)[C@@H](OC(=O)/C=C/c1ccc(O)c(O)c1)C(=O)O | -1.16% | inactive
FB(F)F | 0.812% | inactive
Cc1ccc2oc(=O)ccc2c1 | 0.64% and 1.95% | inactive
CCCCCO | -1.91% | inactive
C1CCOC1 | -4.53% | inactive
Cc1ncc[nH]1 | -1.48% | inactive
CCOC(C)(C)C | 2.11% | inactive
C=Cc1ccccc1Br | 2.37% | inactive
Cc1ccc(S(N)(=O)=O)cc1 | 0.771% and -1.64% | inactive
CC(C)(C)[C@H](O)[C@H](Cc1ccc(Cl)cc1)n1cncn1 | -2.05% and 0.498% | inactive
C1OCOCO1 | -0.63% | inactive
c1ccc(COCc2ccccc2)cc1 | -1.69% | inactive
CC(C)=CCC[C@@H](C)[C@H]1CC[C@@]2(C)C3=C(CC[C@]12C)[C@@]1(C)CC[C@H](O)C(C)(C)[C@@H]1CC3 | -5.29% | inactive
